# Hit rate of the full screen: of about 39,000 compounds, about 3,300 (8.5%) were called active. Only a selection was taken, and actives are over-represented in it overall.
# Tested on: HepG2
# Assay: cytotoxicity call (relative viability < 0.9)
# Settings: 10 µM
row,Compound,cytotoxicity call
1,C[C@H]1CN([C@@H](C)CO)S(=O)(=O)c2ccc(C#Cc3ccc(F)cc3)cc2O[C@H]1CN(C)C(=O)CN(C)C,inactive
2,Cc1ccc(S(=O)(=O)Nc2ccc3c(c2)C(=O)N([C@H](C)CO)C[C@H](C)[C@H](CN(C)C(=O)Nc2ccc(C(F)(F)F)cc2)OCCCC[C@H](C)O3)cc1,active
3,C[C@@H]1CN([C@H](C)CO)S(=O)(=O)c2ccc(C#Cc3ccc(F)cc3)cc2O[C@@H]1CN(C)S(=O)(=O)c1ccc(F)cc1,inactive
4,C[C@@H]1CN([C@H](C)CO)C(=O)c2cccc(NS(=O)(=O)c3ccc(F)cc3)c2O[C@H]1CN(C)S(=O)(=O)c1cn(C)cn1,inactive
5,C[C@H](CO)N1C[C@H](C)[C@@H](CN(C)S(=O)(=O)c2cccs2)Oc2ccc(NS(=O)(=O)c3cccs3)cc2C1=O,inactive
6,C[C@@H](O)CC1=C[C@H]([C@@H](C)O)OC1=O,inactive
7,C[C@@H]1CN([C@@H](C)CO)C(=O)c2cc(NC(=O)Nc3cccc4ccccc34)ccc2O[C@@H](C)CCCCO[C@H]1CN(C)Cc1ccccc1,active
8,CCOC(=O)C1=C(COCCN)NC(C)=C(C(=O)OC)C1c1ccccc1Cl.O=S(=O)(O)c1ccccc1 (centres undefined),active
9,C[C@@H]1CN([C@@H](C)CO)C(=O)c2cc(NC(=O)C3CCCCC3)ccc2O[C@@H]1CN(C)Cc1ccc(Oc2ccccc2)cc1,inactive
10,Cc1ccccc1S(=O)(=O)N1C[C@H](O)COC[C@H]2O[C@@H](CC(=O)N3CCC(Cc4ccccc4)CC3)CC[C@@H]21,active
11,Cc1noc(C)c1S(=O)(=O)Nc1ccc2c(c1)CC(=O)N([C@@H](C)CO)C[C@H](C)[C@@H](CN(C)C(=O)Nc1ccccc1)O2,inactive
12,Cc1noc(C)c1S(=O)(=O)Nc1ccc2c(c1)C(=O)N([C@@H](C)CO)C[C@@H](C)[C@@H](CN(C)S(=O)(=O)c1ccc(Cl)cc1)O2,inactive
13,C[C@@H]1CCCCO[C@@H](CN(C)Cc2ccncc2)[C@@H](C)CN([C@@H](C)CO)C(=O)c2cc(NC(=O)Nc3ccc(F)cc3)ccc2O1,inactive
14,COc1ccc(NC(=O)N2C[C@H](O)COC[C@H]3O[C@@H](CC(=O)NC4Cc5ccccc5C4)CC[C@@H]32)cc1,inactive
15,C[C@@H]1CN([C@H](C)CO)C(=O)Cc2cc(NC(=O)Cc3cn(C)c4ccccc34)ccc2O[C@@H]1CN(C)Cc1ccc(C(F)(F)F)cc1,active
16,C[C@H]1CN([C@@H](C)CO)S(=O)(=O)c2ccc(-c3ccncc3)cc2O[C@@H]1CN(C)S(=O)(=O)c1ccccc1F,inactive
17,C[C@@H]1CN([C@@H](C)CO)C(=O)c2cc(NC(=O)c3ccncc3)ccc2O[C@@H](C)CCCCO[C@@H]1CN(C)C(=O)NC1CCCCC1,active
18,COCC(=O)N1CC[C@]2(CC1)CN([C@@H](CO)c1c2c2ccc(cc2n1C)OC)C(=O)Cc1ccccc1,inactive
19,COC1=C(N)C(=O)c2nc(-c3nc(C(=O)O)c(C)c(-c4ccc(OC)c(OC)c4O)c3N)ccc2C1=O,active
20,C[C@@H]1CCCCO[C@@H](CN(C)Cc2ccc(Cl)c(Cl)c2)[C@H](C)CN([C@@H](C)CO)C(=O)c2cc(NC(=O)CCC(F)(F)F)ccc2O1,inactive

row,Compound,cytotoxicity call
1,CCS(=O)(=O)N1CC[C@]2(CC1)CN(Cc1ccc3c(c1)OCO3)[C@H](CO)c1c2c2ccc(cc2n1C)OC,inactive
2,C[C@H](CO)N1C[C@H](C)[C@@H](CN(C)C(=O)Nc2ccccc2)Oc2ccc(NC(=O)Cn3cnnn3)cc2CC1=O,inactive
3,CNC[C@H]1OCCCC[C@@H](C)Oc2ccc(NC(=O)Nc3cccc4ccccc34)cc2C(=O)N([C@H](C)CO)C[C@H]1C,inactive
4,Cc1cc(C(=O)Nc2cccc3c2O[C@@H](CN(C)S(=O)(=O)c2ccc(Cl)cc2)[C@H](C)CN([C@@H](C)CO)C3=O)n(C)n1,inactive
5,C[C@H](CO)N1C[C@H](C)[C@H](CN(C)S(=O)(=O)c2cccs2)Oc2ccc(NC(=O)Cn3cnnn3)cc2C1=O,inactive
6,C[C@@H]1CN([C@@H](C)CO)C(=O)c2cc(NC(=O)c3ccccc3)ccc2O[C@@H](C)CCCCO[C@@H]1CN(C)S(=O)(=O)c1ccc(Cl)cc1,inactive
7,O=C(C[C@H]1C=C[C@H](NC(=O)c2ccc3c(c2)OCO3)[C@H](CO)O1)NCc1ccc(Oc2ccccc2)cc1,inactive
8,CCCOC(=S)N[C@H]1OC[C@@H](O)[C@@H](O)[C@@H]1O,inactive
9,CN(C)CC#Cc1ccc([C@H]2[C@@H](CO)N3CCCCN(C(=O)CN(C)C)C[C@H]23)cc1,inactive
10,COCC(=O)Nc1ccc2c(c1)C(=O)N(C)C[C@H](OC)[C@H](C)CN(C(=O)Cc1cccnc1)[C@H](C)CO2,inactive
11,COc1c2ccoc2cc2oc(C)cc(=O)c12,inactive
12,C[C@@H]1CN([C@H](C)CO)C(=O)c2cc(C#Cc3cccnc3)cnc2O[C@@H]1CN(C)Cc1ccc(F)cc1,inactive
13,C[C@@H]1CN([C@@H](C)CO)C(=O)Cc2cc(NC(=O)CCCCCC(=O)Nc3ccccc3N)ccc2O[C@@H]1CN(C)C(=O)Nc1ccc(C(F)(F)F)cc1,inactive
14,Cc1ccc(S(=O)(=O)Nc2ccc3c(c2)CC(=O)N([C@H](C)CO)C[C@H](C)[C@H](CN(C)Cc2ccc(C(F)(F)F)cc2)O3)cc1,active
15,O=C([O-])C=CC(=O)[O-].[Fe+2],inactive
16,COc1ccc(-c2cc(=O)c3c(O)cc(OC)cc3o2)cc1,inactive
17,CCN(CC)CCNc1ccc(COc2cccc(/C=C(C)/C=C/C(=O)NO)c2)c2sc3ccccc3c(=O)c12,inactive
18,COCC#Cc1cnc2c(c1)C(=O)N([C@H](C)CO)C[C@H](C)[C@H](CN(C)C(=O)CN1CCOCC1)O2,inactive
19,Cc1ccc(S(=O)(=O)Nc2ccc3c(c2)C(=O)N([C@H](C)CO)C[C@@H](C)[C@H](CN(C)C(=O)Nc2ccccc2)OCCCC[C@@H](C)O3)cc1,inactive

# — the antibiotic and cytotoxicity screens of Wong et al. (2023)
